This passage reports Percent Effect results from ChEMBL document CHEMBL3988442, “University of Dundee, Small-Polar-MMV Screening Library” (2021).

Holding throughout (parameters): scale not given: direction of the effect not stated beside the values
Test [1] has as its target Protein translocase subunit SecA (Escherichia coli (strain K12)) (UniProt P10408). Briefly: Assay to Identify E. coli SecA ATPase Inhibitors. The test is classed as functional. As to conditions: 30 µM.
For test [2], the target named is T1, Ubiquitin-activating enzyme e1, putative (Leishmania donovani (strain BPK282A1)) (UniProt E9BSI1).
T1 sequence (whole entry): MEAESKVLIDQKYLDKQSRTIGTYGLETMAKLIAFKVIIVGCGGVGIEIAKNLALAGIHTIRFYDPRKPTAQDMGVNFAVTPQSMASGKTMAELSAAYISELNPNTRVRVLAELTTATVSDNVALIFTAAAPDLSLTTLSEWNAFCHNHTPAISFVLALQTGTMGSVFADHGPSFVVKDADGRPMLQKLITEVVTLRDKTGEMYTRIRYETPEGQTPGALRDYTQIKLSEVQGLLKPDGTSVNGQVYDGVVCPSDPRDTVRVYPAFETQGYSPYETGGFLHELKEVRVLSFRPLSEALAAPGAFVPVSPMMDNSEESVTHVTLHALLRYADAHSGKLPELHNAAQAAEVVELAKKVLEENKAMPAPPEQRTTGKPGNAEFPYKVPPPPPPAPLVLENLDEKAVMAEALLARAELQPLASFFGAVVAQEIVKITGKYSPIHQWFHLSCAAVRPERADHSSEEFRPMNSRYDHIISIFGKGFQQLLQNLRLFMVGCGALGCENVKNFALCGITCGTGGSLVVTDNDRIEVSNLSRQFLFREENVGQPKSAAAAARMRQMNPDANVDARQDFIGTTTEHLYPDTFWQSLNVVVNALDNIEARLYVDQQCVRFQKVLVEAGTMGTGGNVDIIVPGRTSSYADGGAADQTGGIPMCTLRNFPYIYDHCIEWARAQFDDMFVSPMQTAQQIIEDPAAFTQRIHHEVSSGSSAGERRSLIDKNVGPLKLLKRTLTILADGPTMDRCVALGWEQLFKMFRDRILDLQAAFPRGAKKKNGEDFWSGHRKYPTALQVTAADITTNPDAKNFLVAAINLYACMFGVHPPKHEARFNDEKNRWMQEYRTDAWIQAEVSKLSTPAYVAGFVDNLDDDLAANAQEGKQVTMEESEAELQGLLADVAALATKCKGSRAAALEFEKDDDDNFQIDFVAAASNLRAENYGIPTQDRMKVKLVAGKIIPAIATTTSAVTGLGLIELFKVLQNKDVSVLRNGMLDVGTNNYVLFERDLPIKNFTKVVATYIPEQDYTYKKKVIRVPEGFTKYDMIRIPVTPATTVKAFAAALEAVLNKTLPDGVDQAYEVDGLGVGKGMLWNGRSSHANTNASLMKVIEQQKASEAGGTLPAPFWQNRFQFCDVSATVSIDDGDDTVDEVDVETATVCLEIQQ
Briefly: Leishmania donovani Ubiquitin Activating Enzyme (LdE1). The test is classed as functional. To be noted: 30 µM.

Test [3] has as its target AMP-activated protein kinase, AMPK (Homo sapiens) (UniProt P54646+O43741+P54619+Q9UGJ0+Q9Y478+Q13131+Q9UGI9). Briefly: AMP-dependent Kinase enzyme assay. An in vitro enzyme assay that detects ADP turnover that is directly proportional to AMPK activity. This uses naive AMPK that is activated during the assay with MK-8722. The test is classed as functional. To be noted: 30 µM.

Test [4] has as its target Sialic acid-binding Ig-like lectin 9 (Homo sapiens) (UniProt Q9Y336). The test is described as follows: Hs-Siglec9 ALPHAscreen SOP 20170721. To be noted: 10 µM. (In Alpha technology, singlet oxygen from a donor bead excites a nearby acceptor bead.)
The test system of another test is Trypanosoma cruzi. The test is described as follows: Trypanosoma cruzi phosphomannomutase and mannose-1-phosphate guanylyltransferase assay. The test is classed as functional. As to conditions: 10 µM.
The target of test [5] is T2, Arginase-2, mitochondrial (Homo sapiens) (UniProt P78540).
T2 sequence (whole entry): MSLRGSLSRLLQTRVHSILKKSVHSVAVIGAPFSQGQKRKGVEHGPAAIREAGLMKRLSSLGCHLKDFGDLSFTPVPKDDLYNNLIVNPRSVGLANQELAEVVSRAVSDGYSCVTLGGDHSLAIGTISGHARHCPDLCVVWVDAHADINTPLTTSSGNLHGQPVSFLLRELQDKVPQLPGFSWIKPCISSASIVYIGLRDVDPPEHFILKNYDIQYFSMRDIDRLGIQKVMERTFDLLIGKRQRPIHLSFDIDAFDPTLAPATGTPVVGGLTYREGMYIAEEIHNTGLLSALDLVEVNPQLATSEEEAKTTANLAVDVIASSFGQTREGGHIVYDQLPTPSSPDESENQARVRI
Briefly: in vitro enzyme assay to detect the production of urea directly proportional to the activity of Arginase II. Note: in the data most compounds retested in dose-response had high values. The test is classed as functional. As to conditions: 33.3 µM.

The target in test [6] is T3, Proteasome subunit beta (Trypanosoma cruzi) (UniProt O96673).
T3 sequence (whole entry): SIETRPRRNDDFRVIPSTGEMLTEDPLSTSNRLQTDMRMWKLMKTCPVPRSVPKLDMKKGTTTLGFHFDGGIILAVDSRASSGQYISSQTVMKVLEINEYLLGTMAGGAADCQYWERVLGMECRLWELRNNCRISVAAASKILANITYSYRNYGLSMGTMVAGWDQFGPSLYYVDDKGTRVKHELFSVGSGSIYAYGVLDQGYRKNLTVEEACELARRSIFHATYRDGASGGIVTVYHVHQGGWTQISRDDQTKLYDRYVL
Briefly: Trypanosoma cruzi proteasome chymotrypsin-like activity (TcProtChymo) assay. Note: in the data most compounds retested in dose-response had high values. In kind it is functional. To be noted: 9.37 µM.

The next test is filed under the species Homo sapiens. Briefly: To identify inhibition of the IFN signalling (Jak-Stat) pathway via expression of an eGFP reporter gene under the control of an IFN-stimulated response element (ISRE) containing MxA promoter. The test is classed as functional. As to conditions: 30 µM. (Reporter assays use an easily measured gene product as a stand-in for the process of interest.)

The target of test [7] is T4, Tyrosyl-tRNA synthetase, putative (Trypanosoma cruzi (strain CL Brener)) (UniProt Q4DSP6).
T4 sequence (whole entry): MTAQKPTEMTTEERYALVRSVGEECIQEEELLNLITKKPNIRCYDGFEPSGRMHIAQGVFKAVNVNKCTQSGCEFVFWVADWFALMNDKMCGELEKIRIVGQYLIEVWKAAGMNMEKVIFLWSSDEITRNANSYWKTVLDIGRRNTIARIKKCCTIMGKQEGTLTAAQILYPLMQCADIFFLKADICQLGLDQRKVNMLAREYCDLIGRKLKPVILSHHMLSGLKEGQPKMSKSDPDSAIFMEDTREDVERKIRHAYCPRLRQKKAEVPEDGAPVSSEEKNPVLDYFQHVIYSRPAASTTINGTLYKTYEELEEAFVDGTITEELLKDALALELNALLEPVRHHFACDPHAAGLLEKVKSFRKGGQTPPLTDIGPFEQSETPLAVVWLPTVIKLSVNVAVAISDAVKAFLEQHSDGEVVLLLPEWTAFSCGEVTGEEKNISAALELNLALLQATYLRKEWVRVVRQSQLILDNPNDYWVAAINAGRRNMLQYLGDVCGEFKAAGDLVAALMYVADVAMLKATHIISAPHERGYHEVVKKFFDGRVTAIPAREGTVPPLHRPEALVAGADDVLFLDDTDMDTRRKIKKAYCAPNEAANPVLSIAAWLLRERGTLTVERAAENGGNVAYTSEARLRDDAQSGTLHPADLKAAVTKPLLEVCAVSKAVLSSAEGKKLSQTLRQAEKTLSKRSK
Briefly: Trypanosoma cruzi tyrosyl tRNA synthetase (TcYRS) _High Tyrosine SOP. Note: in the data most compounds retested in dose-response had high values. To be noted: 30 µM. The test is classed as functional.

Test [8] deals with T4, Tyrosyl-tRNA synthetase, putative (Trypanosoma cruzi (strain CL Brener)). The test is described as follows: Trypanosoma cruzi tyrosyl tRNA synthetase (TcYRS) SOP. The test is classed as functional. As to conditions: 30 µM.
Test [9] deals with Chromo domain-containing protein 1 (Saccharomyces cerevisiae (strain ATCC 204508 / S288c) (Baker's yeast)) (UniProt P32657). The test is described as follows: ScCHD-1 Enzyme Inhibition Assay. Note: in the data most compounds retested in dose-response had high values. As to conditions: 30 µM. In kind it is functional.
Sequence of Chromo domain-containing protein 1 (Saccharomyces cerevisiae (strain ATCC 204508 / S288c) (Baker's yeast)) (P32657 whole entry, the tested form may be a part): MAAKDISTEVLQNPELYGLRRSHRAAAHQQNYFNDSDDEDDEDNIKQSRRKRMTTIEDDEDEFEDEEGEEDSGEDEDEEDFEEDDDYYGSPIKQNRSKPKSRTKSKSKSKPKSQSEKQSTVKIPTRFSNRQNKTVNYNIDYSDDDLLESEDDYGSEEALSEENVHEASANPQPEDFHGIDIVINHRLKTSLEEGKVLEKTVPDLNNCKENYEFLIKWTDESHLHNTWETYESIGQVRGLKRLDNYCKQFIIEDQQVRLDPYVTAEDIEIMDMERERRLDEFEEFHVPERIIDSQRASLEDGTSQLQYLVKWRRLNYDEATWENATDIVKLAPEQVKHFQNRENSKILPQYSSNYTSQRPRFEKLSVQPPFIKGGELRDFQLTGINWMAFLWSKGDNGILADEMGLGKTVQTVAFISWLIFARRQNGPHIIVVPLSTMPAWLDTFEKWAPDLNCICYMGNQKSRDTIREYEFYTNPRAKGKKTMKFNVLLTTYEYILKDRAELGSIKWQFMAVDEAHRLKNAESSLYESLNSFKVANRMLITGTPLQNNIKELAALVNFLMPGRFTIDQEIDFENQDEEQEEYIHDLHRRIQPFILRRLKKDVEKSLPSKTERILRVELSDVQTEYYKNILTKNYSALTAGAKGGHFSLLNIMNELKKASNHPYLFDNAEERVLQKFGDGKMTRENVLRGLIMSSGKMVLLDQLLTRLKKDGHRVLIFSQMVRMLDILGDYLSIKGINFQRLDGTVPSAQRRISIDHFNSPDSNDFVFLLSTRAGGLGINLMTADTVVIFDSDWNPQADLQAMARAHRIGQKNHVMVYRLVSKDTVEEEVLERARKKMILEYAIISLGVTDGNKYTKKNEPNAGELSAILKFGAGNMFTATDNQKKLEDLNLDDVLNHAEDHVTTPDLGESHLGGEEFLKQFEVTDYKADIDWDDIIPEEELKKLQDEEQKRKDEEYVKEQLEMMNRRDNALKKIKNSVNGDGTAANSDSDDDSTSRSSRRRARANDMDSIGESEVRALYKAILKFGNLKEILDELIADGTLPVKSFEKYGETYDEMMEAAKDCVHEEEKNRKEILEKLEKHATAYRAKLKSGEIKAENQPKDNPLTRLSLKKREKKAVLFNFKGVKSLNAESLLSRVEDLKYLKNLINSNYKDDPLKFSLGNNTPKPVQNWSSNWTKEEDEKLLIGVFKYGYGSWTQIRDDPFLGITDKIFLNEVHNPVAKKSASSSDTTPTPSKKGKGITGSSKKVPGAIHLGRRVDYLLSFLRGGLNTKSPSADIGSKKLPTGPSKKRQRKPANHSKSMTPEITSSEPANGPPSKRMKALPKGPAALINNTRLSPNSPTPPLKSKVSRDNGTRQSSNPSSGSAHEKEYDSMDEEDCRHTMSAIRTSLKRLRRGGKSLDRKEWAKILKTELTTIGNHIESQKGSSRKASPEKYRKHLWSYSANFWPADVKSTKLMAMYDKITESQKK

For some of these results: Results with a measured potency or affinity are listed apart.

Sequence of Protein translocase subunit SecA (Escherichia coli (strain K12)) (P10408 whole entry): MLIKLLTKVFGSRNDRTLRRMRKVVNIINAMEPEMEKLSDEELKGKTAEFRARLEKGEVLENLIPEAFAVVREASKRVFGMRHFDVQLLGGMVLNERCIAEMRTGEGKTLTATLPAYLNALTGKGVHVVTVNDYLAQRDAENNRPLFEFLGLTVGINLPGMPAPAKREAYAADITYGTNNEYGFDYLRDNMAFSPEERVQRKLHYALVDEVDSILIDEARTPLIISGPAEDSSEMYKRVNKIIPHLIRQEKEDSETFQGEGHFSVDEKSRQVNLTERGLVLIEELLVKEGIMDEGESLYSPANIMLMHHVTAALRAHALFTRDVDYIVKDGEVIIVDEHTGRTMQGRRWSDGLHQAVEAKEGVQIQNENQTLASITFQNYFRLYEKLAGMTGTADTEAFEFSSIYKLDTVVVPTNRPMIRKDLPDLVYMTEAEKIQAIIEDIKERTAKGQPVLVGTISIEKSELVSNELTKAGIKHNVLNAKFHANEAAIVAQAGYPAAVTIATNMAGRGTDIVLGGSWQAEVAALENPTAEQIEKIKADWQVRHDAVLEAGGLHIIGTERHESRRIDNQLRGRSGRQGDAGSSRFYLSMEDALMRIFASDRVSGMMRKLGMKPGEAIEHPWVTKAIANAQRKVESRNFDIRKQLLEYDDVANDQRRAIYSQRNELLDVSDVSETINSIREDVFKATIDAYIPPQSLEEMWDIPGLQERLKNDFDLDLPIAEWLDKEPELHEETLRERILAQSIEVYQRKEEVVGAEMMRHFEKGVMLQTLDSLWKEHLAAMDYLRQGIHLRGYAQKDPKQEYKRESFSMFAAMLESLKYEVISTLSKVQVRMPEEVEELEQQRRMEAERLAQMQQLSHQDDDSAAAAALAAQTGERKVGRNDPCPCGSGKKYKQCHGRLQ
Sequence of Sialic acid-binding Ig-like lectin 9 (Homo sapiens) (Q9Y336 whole entry): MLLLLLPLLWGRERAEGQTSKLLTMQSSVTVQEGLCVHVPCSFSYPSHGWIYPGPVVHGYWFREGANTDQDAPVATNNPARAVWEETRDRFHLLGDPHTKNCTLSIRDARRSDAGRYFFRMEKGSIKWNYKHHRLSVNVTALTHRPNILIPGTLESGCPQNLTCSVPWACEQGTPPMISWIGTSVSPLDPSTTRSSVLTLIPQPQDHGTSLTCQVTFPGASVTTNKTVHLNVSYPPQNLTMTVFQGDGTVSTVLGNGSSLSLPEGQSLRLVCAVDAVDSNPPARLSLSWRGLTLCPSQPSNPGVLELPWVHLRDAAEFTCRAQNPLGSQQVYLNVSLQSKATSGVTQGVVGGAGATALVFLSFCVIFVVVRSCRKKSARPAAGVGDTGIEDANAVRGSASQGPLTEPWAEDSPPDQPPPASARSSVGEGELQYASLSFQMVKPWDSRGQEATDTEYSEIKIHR

Take `CCOc1ccccc1Nc1nc2c(C)nn(C)c2c(=O)n1C`: the Percent Effect in [1] was -4.55%; in test [2], 20.8%; in test [3] it was 1.12%; in [4] it was 10.9%; with Trypanosoma cruzi, 3.64%; in test [5], 6.9%. The Percent Effect was 10.7% in test [6]; -5.39% in the test listed under Homo sapiens; 8.6% in [7]; 18.5% in [8]; -6.44% in [9].

As for `CCn1cc(CN2CCCN(C(=O)CCCn3cncn3)CC2)cn1`, the Percent Effect in test [1] is -2.76%; in test [2], 0%; in [3] it was 7.06%; in test [4], 6.78%; in the test on Trypanosoma cruzi it was 5.43%; in test [5], 1.42%. Also, the Percent Effect was 5.91% in [6]; 17.2% in the test filed under Homo sapiens; 4.85% in test [7]; 14.6% in test [8]; -6.03% in [9].

For `O=C(NCC1CC1)C1CN(C(=O)c2cccc(Cl)c2)CC12CCOCC2` (stereo unspecified), the Percent Effect in [1] was 1.58%; in test [2] it was 10.4%; in [3], 52.3%; in [4] it was -13.8%; in the test with Trypanosoma cruzi, -9.37%; in [5], 5.81%. The Percent Effect in [6] was 16.4%; in the test listed under Homo sapiens, 12.4%; in test [7] it was 2.12%; in [8], -8.97%; in test [9], -9.61%.

Turning to `Cc1cc(C)n(C2CCCN(C(=O)c3ccc(NC4CC4)nc3)C2)n1` (stereo unspecified), the Percent Effect is -6.18% in test [1]; 7.79% in test [2]; 5.88% in [3]; 2.52% in test [4]; -4.6% in the test on Trypanosoma cruzi; 1.05% in test [5]. Moreover, the Percent Effect in test [6] is 7.52%; in the test listed under Homo sapiens it was 16.1%; in [7] it was 4.76%; in [8], 9.41%; in test [9], -13.5%.

For `CCSCCC(=O)Nc1ncn(Cc2cccnc2)n1`, the Percent Effect in [1] is -2.86%; in test [2] it was 5.33%; in test [3], -3.63%; in [4], 8.4%; in the test with Trypanosoma cruzi, -5.16%; in test [5], 3.65%. Also, the Percent Effect is 17.8% in test [6]; 9.04% in the test listed under Homo sapiens; 4.92% in test [7]; 13.6% in test [8]; -5.58% in test [9].

Turning to `CCCC1CCCN(Cc2csc(-c3cnn(C)c3)n2)CC1` (stereo unspecified), the Percent Effect in test [1] was -2.48%; in test [2], -5.26%; in test [3] it was -0.945%; in test [4], -3.96%; in the test with Trypanosoma cruzi it was -0.376%; in test [5] it was -5.75%. In addition, the Percent Effect in test [6] was 20.4%; in the test listed under Homo sapiens, 20.6%; in [7], 8.33%; in [8], 19.5%; in test [9] it was -4.84%.

Take `Cn1ncc2c1CN(Cc1cccnc1)CC2COCC1CC1` (stereo unspecified): the Percent Effect in [1] was -0.107%; in test [2] it was 2.74%; in test [3] it was -3.62%; in test [4] it was 3.4%; in the test with Trypanosoma cruzi, 6.55%; in test [5], 4.79%. For the same molecule, the Percent Effect is 12.6% in test [6]; -15.1% in the test filed under Homo sapiens; 4.17% in [7]; 8.64% in test [8]; -7.87% in test [9].

With `Cc1nn(C)c(C)c1C1CCCN1CCCc1nc2ccccc2o1` (stereo unspecified), the Percent Effect in [1] is -7.27%; in [2], 8.11%; in test [3], -11.9%; in test [4], 17.9%; with Trypanosoma cruzi, 5.38%; in test [5], -10%. The Percent Effect in test [6] was 8.47%; in the test filed under Homo sapiens, 13.8%; in [7], 11.3%; in [8], 23.5%; in test [9], -12.9%.

`COc1cccc(N2CCN(CC(O)c3ccc(C)cc3)CC2)c1` (stereo unspecified): the Percent Effect is -1.61% in test [1]; 21.1% in test [2]; -2.12% in test [3]; -9.96% in test [4]; 0.292% in the test on Trypanosoma cruzi; 0% in test [5]. Besides, the Percent Effect came to 17% in test [6]; 3.85% in the test listed under Homo sapiens; 5.32% in [7]; 20.8% in [8]; 21% in test [9].

For the molecule `CCN1CCN(C2CCN(Cc3nc(-c4ccoc4)no3)CC2)C1=O`, the Percent Effect was -8.04% in test [1]; 2.6% in test [2]; 7.03% in test [3]; -5.89% in test [4]; -5.24% in the test on Trypanosoma cruzi; 1.07% in test [5]. The Percent Effect is 0.676% in test [6]; 23.7% in the test filed under Homo sapiens; 1.94% in test [7]; 0% in test [8]; -2.83% in test [9].

Consider `CCn1cnnc1CNC(=O)NC(C)C(C)C` (stereo unspecified), for which the Percent Effect is -4.76% in test [1]; 13% in test [2]; 3.19% in [3]; 7.03% in [4]; -4.68% with Trypanosoma cruzi; 0% in [5]. In addition, the Percent Effect is 12.5% in test [6]; 22.8% in the test filed under Homo sapiens; 2.91% in [7]; 7.32% in test [8]; -1.46% in [9].
